Source: PubChem (The Scripps Research Institute Molecular Screening Center)
The list is not random: actives were taken first. Their share in the collection is about 3.4%.
proKLK7 act – proKLK7 zymogen activators, primary screen, biochemical, fluorescence intensity; purified proKLK7, EDANS-DABCYL substrate fluorescence; 100% is mature enzyme control, 0% vehicle; 370,000 compounds, 0.9% hits; AID 652039, 2013; Kallikrein-7 (Homo sapiens), P49862; activation, % at 7 µM;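 active = activation above the mean of all tested compounds plus 3 SD, computed per campaign excluding outliers beyond control limits, cut at about 13% in these data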
PLC-gamma1 inh – PLC-gamma1 enzyme inhibitors, primary screen, biochemical, fluorescence, purified enzyme. 1-phosphatidylinositol 4,5-bisphosphate phosphodiesterase gamma-1 (Homo sapiens), P19174. fluorogenic substrate. inhibition, % at 12.2 µM. 370,000 compounds, 0.84% hits. AID 720700, 2013; in the data active = inhibition above about 9.5%
ADAM10 inh – human ADAM10 inhibitors, primary screen, biochemical, QFRET, HTS; 370,000 compounds, 0.62% hits; recombinant ADAM10, EDANS/DABCYL FRET peptide cleavage, 3 h; inhibition, % at 7 µM; Disintegrin and metalloproteinase domain-containing protein 10 (Homo sapiens), O14672;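 active = inhibition above a per-campaign cutoff equal to the mean of compounds falling between control-based bounds plus 3 SD, cut at about 20% in these data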;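 note: 0% = DMSO wells while the 100% control is not disclosed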
HGIII-sPLA2 inh – human group III sPLA2 inhibitors, primary screen, biochemical, QFRET, BODIPY PC-A2 liposome substrate; Group 3 secretory phospholipase A2 (Homo sapiens), Q9NZ20; inhibition, % at 12.2 µM; QFRET BODIPY PC-A2 liposome hydrolysis, fluorescence; AID 743126, 2013; 370,000 compounds, 0.56% hits;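 active = inhibition above mean plus 3 SD of compounds lying within the high and low control bounds, cut at about 19% in these data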;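 note: 0% = median of test compound wells and 100% = no enzyme DMSO wells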
PLC-beta3 inh – human PLC-beta3 inhibitors, primary screen, biochemical, fluorescence. 1-phosphatidylinositol 4,5-bisphosphate phosphodiesterase beta-3 (Homo sapiens), Q01970. Purified PLC-beta3, fluorogenic substrate. inhibition, % at 12.2 µM. 370,000 compounds, 0.18% hits. AID 720704, 2013;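 note: 0% = median of compound wells on plate and 100% = full blocker control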
Target sequence (Q01970 whole entry, looked up): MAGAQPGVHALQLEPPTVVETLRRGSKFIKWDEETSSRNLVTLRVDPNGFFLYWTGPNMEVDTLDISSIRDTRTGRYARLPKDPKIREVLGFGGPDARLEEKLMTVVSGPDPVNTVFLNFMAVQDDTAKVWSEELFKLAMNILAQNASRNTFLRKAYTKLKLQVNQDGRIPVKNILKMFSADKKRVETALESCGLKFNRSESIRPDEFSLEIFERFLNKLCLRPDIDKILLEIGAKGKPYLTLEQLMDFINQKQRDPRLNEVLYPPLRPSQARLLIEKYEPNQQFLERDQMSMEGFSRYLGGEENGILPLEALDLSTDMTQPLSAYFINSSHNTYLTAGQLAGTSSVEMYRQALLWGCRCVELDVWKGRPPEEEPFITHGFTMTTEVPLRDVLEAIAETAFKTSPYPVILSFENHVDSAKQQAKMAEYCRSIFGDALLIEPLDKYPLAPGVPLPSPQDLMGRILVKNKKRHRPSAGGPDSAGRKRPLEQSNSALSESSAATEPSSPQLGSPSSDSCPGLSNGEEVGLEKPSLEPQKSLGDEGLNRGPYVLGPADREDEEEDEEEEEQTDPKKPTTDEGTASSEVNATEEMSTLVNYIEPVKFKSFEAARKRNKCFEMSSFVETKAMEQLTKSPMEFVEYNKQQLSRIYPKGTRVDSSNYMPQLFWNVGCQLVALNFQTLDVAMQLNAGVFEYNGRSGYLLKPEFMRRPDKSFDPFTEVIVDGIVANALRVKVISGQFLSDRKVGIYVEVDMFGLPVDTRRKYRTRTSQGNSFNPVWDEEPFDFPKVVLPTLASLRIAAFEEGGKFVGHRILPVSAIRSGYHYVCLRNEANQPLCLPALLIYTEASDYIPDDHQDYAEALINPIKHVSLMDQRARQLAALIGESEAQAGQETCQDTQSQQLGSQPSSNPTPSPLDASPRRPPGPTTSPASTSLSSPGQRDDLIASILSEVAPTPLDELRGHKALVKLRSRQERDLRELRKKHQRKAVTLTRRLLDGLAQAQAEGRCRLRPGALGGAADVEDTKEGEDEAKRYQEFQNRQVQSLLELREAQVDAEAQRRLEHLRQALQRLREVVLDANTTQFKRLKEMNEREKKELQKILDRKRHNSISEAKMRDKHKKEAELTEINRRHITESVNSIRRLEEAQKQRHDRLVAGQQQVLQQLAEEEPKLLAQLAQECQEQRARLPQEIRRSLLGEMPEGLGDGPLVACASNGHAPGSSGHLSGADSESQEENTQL
ADAM17 inh – ADAM17 inhibitors, primary screen, biochemical, QFRET; Disintegrin and metalloproteinase domain-containing protein 17 (Homo sapiens), P78536; recombinant ADAM17, EDANS/DABCYL FRET peptide cleavage; inhibition, % at 6.95 µM; 370,000 compounds, 0.83% hits; AID 720648, 2013;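 active = inhibition above the mean of compounds lying between control limits plus 3 SD, set per campaign, cut at about 8.5% in these data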;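 note: 0% = DMSO-only wells as the low control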
ADAM10 ctr – ADAM10 inhibitors, counter-screen for ADAM17 exosite inhibitor project, biochemical, FRET, human ADAM10; shares compounds with ADAM17 inh; recombinant ADAM10, EDANS/DABCYL FRET peptide cleavage, 3 h; inhibition, % at 6.95 µM; 2,900 compounds, 47% hits;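 active = mean inhibition over the triplicate runs exceeds the activity threshold set in the earlier primary screen, cut at about 20% in these data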;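 note: 0% = DMSO wells and 100% = marimastat wells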
ADAM17 confirm – ADAM17 inhibitors, hit retest, confirmation, biochemical, QFRET peptide cleavage | 2,900 compounds, 65% hits | inhibition, % at 6.95 µM | recombinant ADAM17, EDANS/DABCYL QFRET peptide cleavage | shares compounds with ADAM17 inh;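 active = mean inhibition across replicates above the hit cutoff set in the primary screen, cut at about 8.5% in these data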;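 note: 0% = DMSO wells and 100% = marimastat wells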
PLCg1 ctr – PLC-gamma1 enzyme inhibitors, counter-screen for PLC-beta3 inhibitor project, biochemical, fluorescence | inhibition, % at 12.3 µM | 3,300 compounds, 3.1% hits | shares compounds with PLC-gamma1 inh | purified PLC-gamma1, fluorogenic substrate; in the data active = inhibition above about 9.5%
PLCbeta3 conf – PLC-beta3 inhibitor confirmation, biochemical, fluorescence, purified enzyme; fluorogenic substrate fluorescence; shares compounds with PLC-gamma1 inh; 3,300 compounds, 1% hits; inhibition, % at 12.3 µM
Starred values were filed as active, the others as inactive; · = no result given. Cut-off read from the data, not from the text of the source, unless noted: active = inhibition above about 11%; inactive = the rest.

SMILES	proKLK7 act	PLC-gamma1 inh	ADAM10 inh	HGIII-sPLA2 inh	PLC-beta3 inh	ADAM17 inh	ADAM10 ctr	ADAM17 confirm	PLCg1 ctr	PLCbeta3 conf
Cc1ccc(S(=O)(=O)Nc2cc(=O)[nH]c(SCC(=O)Nc3cccc(C(F)(F)F)c3)n2)cc1	-1	7	4	3	-1	-1	·	·	·	·
O=C(CSc1ccccc1)N1CCC(Oc2cccnc2)CC1	0	3	4	1	1	0	·	·	·	·
Cc1cc(C)cc(NC(=O)NC2CCN(S(=O)(=O)c3ccc(F)cc3)CC2)c1	0	5	2	-1	2	1	·	·	·	·
CCn1c(CNC(=O)COc2ccc(C(C)C)cc2)nnc1SCC(=O)Nc1cc(F)ccc1C	0	10*	12	-39	8	12*	1	4	-1	-2
C=CCN1[C@H](Cc2ccccc2)COc2cccc(N3CCCC3)c2S1(=O)=O	0	-1	-8	6	-2	-2	·	·	·	·
O=C(NC(=S)NCCc1ccccc1)c1ccccc1F	1	8	13	-8	-1	10*	12	6	·	·
COc1ccc(C(=O)N2CCCC(c3cc(C(=O)NCc4ccc(F)cc4)no3)C2)cc1 (configuration not stated)	0	9.7*	6	-4	6	8.8*	-6	-2	-7	-1
CCN1C(=O)C(CC(=O)Nc2ccc(OC)cc2)N(CCc2ccc(OC)cc2)C1=S (configuration not stated)	1	6	18	-31	14*	11*	32*	15*	-7	-1
CCOC(=O)Cc1c(Cl)c2ccccc2[nH]c1=O	0	3	-9	2	1	-4	·	·	·	·
O=C(Cc1cccs1)Nc1nc(-c2ccc(F)cc2F)cs1	0	13*	16	-16	10	14*	19	11*	-6	-7
O=[N+]([O-])c1cc([N+](=O)[O-])c(Oc2cccnc2Br)cc1NN1CCCCC1	0	11*	3	10	10	11*	26*	15*	5	5
C=CCn1c(SCc2c(Cl)cccc2Cl)nnc1-c1cccc(C)c1	0	1	3	-6	0	4	·	·	·	·
Cc1ccc(Sc2ncccc2COC(=O)Nc2c(C)cccc2C)cc1	0	7	16	-6	5	7	·	·	·	·
O=C(OCC(=O)C12CC3CC(CC(C3)C1)C2)c1ccccn1	0	5	-3	-4	-1	3	·	·	·	·
C=CCC[C@@H](Cc1ccc(F)cc1)C(=O)OC[C@@H]1CCCN1C(=O)[C@@H](CC=C)CC(=O)N[C@@H](CO)Cc1ccccc1	0	11*	20	-28	5	9.1*	11	9.3*	-6	0
O=c1[nH]n(-c2ccccc2Cl)c(=O)c2ccccc12	0	14*	-6	9	-4	10*	10	10*	-10	-7
COc1cccc(-c2ccc3ncnc(NCc4ccc5c(c4)OCO5)c3c2)c1	0	11*	16	4	12*	11*	-4	2	-8	-5
Cc1ccc(CNC(=O)OC(C)(C)C)c(/C=C/S(=O)(=O)NC2CCCC2)c1	0	6	0	5	-1	-3	·	·	·	·
c1ccc(Cc2cnc(N3CCN(Cc4ccc5c(c4)OCCO5)CC3)nc2)cc1	1	9.8*	5	-5	4	11*	3	4	-5	-6
O=C(CSc1nc2ccccc2c(=O)n1-c1ccccc1Cl)Nc1cccc(S(=O)(=O)N2CCOCC2)c1	0	-2	17	-10	-2	9.5*	18	13*	·	·
C=CC[C@@H](Cc1ccc(F)cc1)C(=O)OC[C@@H]1CCCN1C(=O)[C@H](CC=C)CC(=O)N(CCO)Cc1ccccc1	0	10*	19	-21	8	10*	6	7	-9	-4
O=C1NC[C@H](Cc2ccc(O)cc2)N(C[C@@H]2CCCN2C[C@H](Cc2ccc(O)cc2)N2C[C@H](Cc3ccccc3)N(CCc3ccccc3)C(=O)C2=O)C1=O	0	5	8	-16	12*	10*	-4	2	0	-1
O=[N+]([O-])c1cc(Br)cc(/C=N/n2cnnc2)c1O	0	-2	-2	2	0	0	·	·	·	·
COc1ccc(N2C[C@H](C)[C@@H](CC(=O)Nc3ccccc3)C2=O)cc1	-1	1	-6	6	2	-2	·	·	·	·
C=CCC[C@@H](Cc1ccc(F)cc1)C(=O)OC[C@@H](NC(=O)[C@@H](CC=C)CC(=O)N[C@H](CO)Cc1ccccc1)C(C)(C)C	0	11*	18	-28	8	9.6*	35*	18*	-4	4
COc1ccc(S[C@]2(C(=O)N3CCN(C(C)=O)CC3)CC(=O)N(C(=O)c3ccccc3)[C@@H]2c2ccc(OC)cc2)cc1	0	-1	-5	-3	1	-4	·	·	·	·
Cc1ccc(N(CC(=O)NCc2cccnc2)S(C)(=O)=O)cc1C	0	12*	13	12	5	10*	0	1	-3	1
